CYP2C9 inhib – blockers of cytochrome P450 2C9 activity – biochemical, luminescence, ADME assay, primary screen. AID 777, 2007. CYP2C9 Supersomes, luciferin-H conversion. inhibition, % at 5 µM. 20% of 96,000 active;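 active means blocking of liver enzyme CYP2C9 beyond about 50% at 5 µM, limit read from the data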
F-actin modifier – modifiers of F-actin cytoskeleton organization, primary screen, imaging, HUVEC, phalloidin staining, high-content imaging | 0.18% of 91,000 active | inhibition, % at 2 µM | HUVEC TNFa F-actin phalloidin imaging | AID 836, 2007;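 active means inhibition above the batch mean plus 3 SD and confirmed as a hit by visual image inspection, cut at about 30% in these data, passing the limit was not always enough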
CYP2C9 activ – human CYP2C9 activators, primary screen, biochemical, luminescence. Cytochrome P450 2C9 (Homo sapiens), P11712. recombinant CYP2C9, luciferin-H conversion; hits give high values; factor 1 = untreated enzyme, 0 = blocked. AID 1024, 2008. 1.4% of 96,000 active. activation factor at 5 µM;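 active means activation factor of 2 or more for CYP2C9 at a 5 µM dose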;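 further: 0 = sulfaphenazole-blocked wells and 1 = vehicle-only wells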
E-sel TNF inh – E-selectin induction blockers in HUVEC – imaging, immunofluorescence, high content, primary screen; HUVEC TNFa-induced E-selectin immunofluorescence; inhibition, % at 2 µM; 0.71% of 120,000 active; AID 1246, 2008;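 active means inhibition above the batch mean plus 3 SD, and confirmed as a hit on visual image review, cut at about 43% in these data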;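 further: 0% = TNF-stimulated DMSO wells and 100% = unstimulated control wells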
CYP2C19 inh – blockers of cytochrome P450 2C19 activity – biochemical, luminescence, ADME assay, primary screen | P33261 | CYP2C19 Supersomes, luciferin-H EGE luminescence, 30 min | inhibition, % at 5 µM | 21% of 96,000 active | AID 778, 2007;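 active means CYP2C19 inhibition above a set limit at 5 µM in the primary screen, cut at about 50% in these data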;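 further: plate controls were negative control wells for no effect and 2.5 mM tranylcypromine positive control for full effect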
Target sequence (P33261 whole entry, looked up): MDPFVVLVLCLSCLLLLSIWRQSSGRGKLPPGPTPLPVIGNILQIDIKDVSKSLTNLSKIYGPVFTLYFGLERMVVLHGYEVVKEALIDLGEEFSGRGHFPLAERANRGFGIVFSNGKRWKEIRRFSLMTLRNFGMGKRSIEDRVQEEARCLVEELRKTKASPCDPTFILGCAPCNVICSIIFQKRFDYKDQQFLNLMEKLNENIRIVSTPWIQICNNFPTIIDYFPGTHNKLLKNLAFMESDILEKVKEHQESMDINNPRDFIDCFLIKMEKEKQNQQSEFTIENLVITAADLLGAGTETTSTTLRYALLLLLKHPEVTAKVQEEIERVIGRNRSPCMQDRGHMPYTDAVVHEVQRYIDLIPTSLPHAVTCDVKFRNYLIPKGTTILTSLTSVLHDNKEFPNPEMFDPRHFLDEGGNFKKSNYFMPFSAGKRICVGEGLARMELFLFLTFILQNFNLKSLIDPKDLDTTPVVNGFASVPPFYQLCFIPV
CYP2C19 act – human CYP2C19 activators, primary screen, biochemical, luminescence; Cytochrome P450 2C19 (Homo sapiens), P33261; recombinant CYP2C19, luciferin-H EGE luminescence; hits give high values; 0 = fully inhibited enzyme, 1 = untreated enzyme; activation factor at 5 µM; 96,000 tested, under 10 active;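 active means activation factor of at least 2 at 5 µM in the primary screen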;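 further: 0 = wells with 2.5 mM tranylcypromine and 1 = vehicle-only wells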
Numbers without * were called inactive; · = not tested or not shown. Shown are actives, neighbours in structure and some others; about 22% of the full set was active somewhere.

SMILES	CYP2C9 inhib	F-actin modifier	CYP2C9 activ	E-sel TNF inh	CYP2C19 inh	CYP2C19 act
CCN(CC)C(=O)Oc1ccc(Br)c2ccccc12	·	·	·	4.2	·	·
CC1CCN(S(=O)(=O)c2ccc3[nH]c(=O)c(=O)[nH]c3c2)CC1	-3.9	-25.5	1	10.0	-0.5	1
c1ccc(Cn2c(-c3ccco3)nc3nc4ccccc4nc32)cc1	9.2	19.5	0.9	1.5	-0.5	1
COC(=O)C1=C(C)N(C(C)C)C(=O)C1(NC(C)=O)C(F)(F)F (stereo not drawn)	-7.8	6.3	1.1	-8.5	-7.8	1.1
COc1ccc(NC(=O)CN(c2ccc([N+](=O)[O-])cc2)S(=O)(=O)c2ccccc2)c(OC)c1	·	·	·	8.7	·	·
CS(=O)(=O)c1ccc2nc(NC(NC(=O)c3ccco3)(C(F)(F)F)C(F)(F)F)sc2c1	99.0*	·	0	4.6	50.0*	0.5
COc1cc2[nH]c(=O)n(CCC(=O)NC3CCCC3)c(=O)c2cc1OC	-1.5	·	1	-11.3	0.4	1
Cc1onc(-c2c(F)cccc2Cl)c1C(=O)Nc1cccc(Cn2cccn2)c1	51.7*	-1.8	0.5	9.8	23.4	0.8
O=C(CSc1nc2ccccc2o1)Nc1ccc(Cl)cc1	49.7	-3.0	0.5	3.1	23.9	0.8
CCN(CC)C(=O)CSc1nc2ccccc2c(=O)n1CCC(=O)NCc1ccc(F)cc1	91.6*	12.3	0.1	-4.6	57.0*	0.4
CCC1CCCCN1S(=O)(=O)c1ccc(C(=O)Nc2nnc(-c3ccccc3Cl)o2)cc1 (stereo not drawn)	·	-11.9	·	-53.6	·	·
O=C(CSc1ncnc2c1oc1ccccc12)Nc1ccc2c(c1)OCCO2	·	·	·	3.2	·	·
O=C1CSC(c2c(F)cccc2Cl)N1c1cccc(F)c1 (stereo not drawn)	-106.7	9.4	2.1*	22.5	19.6	0.8
O=C(C1c2ccccc2C(=O)N2CCc3ccccc3C12)N1CCN(Cc2ccccc2)CC1 (stereo not drawn)	2.7	-12.8	1	-13.4	-1.6	1
CCOC(=O)c1cccc(NC(=O)CSc2nc(N)cc(N)n2)c1	77.6*	-25.6	0.2	·	64.1*	0.4
O=C(Cc1ccc(-c2ccccc2)cc1)NCCN1CCOCC1	41.6	·	0.6	94.9*	72.4*	0.3
O=C(COC(=O)C1CCN(S(=O)(=O)c2cccc3cccnc23)CC1)c1ccc(F)cc1	-54.3	-7.3	1.5	16.1	15.3	0.8
CCn1nc(C(=O)N2CCc3ccccc3C2)c2ccccc2c1=O	69.4*	-20.7	0.3	·	65.5*	0.3
CN1CCN(c2ccc(C(=O)c3ccccc3)cc2[N+](=O)[O-])CC1	·	·	·	7.1	·	·
CC(C)(C)OCC(NC(=O)C(CC(N)=O)NC(=O)OC(C)(C)C)C(=O)OC(C)(C)C (stereo not drawn)	-6.9	·	1.1	·	2.7	1
COc1ccc(-c2c(C)nn3c(N4CCN(Cc5ccccc5)CC4)cc(C)nc23)cc1OC	84.9*	-14.4	0.2	-26.7	67.8*	0.3
O=C(Oc1c(Cl)cc(Cl)c2cccnc12)N1CCCCC1	54.2*	-25.0	0.5	-1.4	64.5*	0.4
CCOC(=O)c1ccc(NC(=O)CSc2nnc(Cn3c(=O)sc4ccccc43)n2C)cc1	16.7	·	0.8	-15.0	-12.2	1.1
Cc1cc(N2CCN(Cc3ccccc3)CC2)n2nc(C)c(-c3ccccc3)c2n1	14.9	-13.1	0.9	9.2	16.5	0.8
CC(=O)Nc1ccc(/C=N/N2C(=O)NC(C)(c3ccc(OC(F)F)cc3)C2=O)cc1 (stereo not drawn)	·	·	·	-20.9	·	·
SMILES	CYP2C9 inhib	F-actin modifier	CYP2C9 activ	E-sel TNF inh	CYP2C19 inh	CYP2C19 act
CCOc1ccccc1NC(=O)c1cccc2c1C(=O)N(CCOC)C2	88.4*	6.4	0.1	4.7	67.3*	0.3
Cc1onc(-c2c(F)cccc2Cl)c1C(=O)OCn1nnc2ccccc2c1=O	·	-3.5	·	-12.3	·	·
NC(=O)c1ccc(NC(=O)CSC2=Nc3ccccc3C3CC=NN23)cc1 (stereo not drawn)	21.5	7.8	0.8	-2.1	-3.6	1
Cc1cc(C)cc(NS(=O)(=O)c2ccc3c(c2)c(=O)n(C)c(=O)n3C)c1	32.4	·	0.7	9.8	-2.3	1
CCCc1cc(-c2ccc(O)c(OCC)c2)c(C#N)c(N)n1	82.5*	·	0.2	-1.6	90.2*	0.1
CC1CC(C)CN(c2cc3c(cc2[N+](=O)[O-])C(=O)N(c2ccccc2)C3=O)C1 (stereo not drawn)	·	·	·	-23.6	·	·
O=C(Nc1ccc2c(c1)OCO2)C1COc2ccccc2O1 (stereo not drawn)	7.2	-26.2	0.9	8.0	69.9*	0.3
CC(=O)NC1(C(F)(F)F)C(=O)N(Cc2ccccc2)C2=C1C(=O)CC(C)(C)C2 (stereo not drawn)	-0.2	-3.2	1	30.2	10.0	0.9
FC(F)(F)c1cc(-c2ccccc2)nc(N2CCCCCC2)n1	-3.5	6.3	1	-44.4	-2.9	1
CC(C)N(CC#CC(O)(c1ccccc1)c1ccccc1)CCO	·	·	·	7.4	·	·
c1ccc(C2CC(c3ccccc3)n3ncnc3N2)cc1 (stereo not drawn)	45.3	-19.2	0.5	·	93.2*	0.1
O=C(NCc1ccc(F)cc1)C(c1ccncc1)N(C(=O)c1csnn1)C1CC1 (stereo not drawn)	18.8	-14.7	0.8	-1.6	53.5*	0.5
S=c1[nH]nc(Cc2sc(-c3ccccc3)nc2-c2ccccc2)o1	63.7*	5.4	0.4	6.6	14.3	0.9
CC(C)C(=O)Nc1nc(-c2ccc([N+](=O)[O-])cc2)cs1	·	·	·	-10.8	·	·
Cc1nn(-c2ccccc2)c(Cl)c1/C=N/O	·	·	·	5.8	·	·
CCOc1ccc(NC(=NCc2ccc3c(c2)OCO3)SC2CC(=O)N(c3ccccc3)C2=O)cc1 (stereo not drawn)	·	0.9	·	-5.8	·	·
CC1CC(C)CN(c2ccc(-n3cnnn3)cc2[N+](=O)[O-])C1 (stereo not drawn)	18.6	2.9	0.8	-27.8	64.0*	0.4
C=CCn1c(Cc2cccs2)nnc1SCC(=O)c1ccc(F)cc1	56.1*	-2.9	0.4	5.7	93.0*	0.1
Cc1cc(NC(=O)c2ccc(Cn3nc(C)c(Br)c3C)o2)no1	31.5	-14.4	0.7	-34.7	48.8	0.5
CC(Sc1ccc(Cl)cc1)C(=O)NCc1ccc2c(c1)OCO2 (stereo not drawn)	99.5*	3.3	0	4.8	76.2*	0.2
Cc1ccc(NC(=O)CN2C(=O)C(C)Oc3ccccc32)nc1 (stereo not drawn)	-3.0	-11.7	1	2.1	9.5	0.9
CC(C)(C)C(=O)c1cn(CC(=O)NCc2ccc3c(c2)OCO3)c2ccccc12	50.5*	11.0	0.5	-13.8	52.7*	0.5
Cn1c(=O)[nH]c(=O)c2c1nc(N(CCO)Cc1ccccc1)n2CCCc1ccccc1	65.0*	14.3	0.3	19.2	15.8	0.8
COc1ccc(C2C=C(c3ccc(C)c(C)c3)Nc3ncnn32)c(OC)c1OC (stereo not drawn)	91.9*	·	0.1	·	95.7*	0

Screens: PubChem BioAssay, several laboratories
